From publication PMC11574364 come the findings set out here.

Common to all, as to test: protein domain microarray probed with biotinylated miRNA; Domain array: 20 mM Tris-HCl pH 7.4, 200 mM KCl, 0.2 mM EDTA, 0.05% NP40, 2 ug/ul heparin, overnight 4 C. ORF array: PBS pH 7.0 with RNase inhibitor, 100 ng RNA; high values mean tight binding
Settings in all cases: ssRNA

Experiment [1] deals with T1, U1SNRNPBP (Homo sapiens, UniProt Q16560).
T1 sequence: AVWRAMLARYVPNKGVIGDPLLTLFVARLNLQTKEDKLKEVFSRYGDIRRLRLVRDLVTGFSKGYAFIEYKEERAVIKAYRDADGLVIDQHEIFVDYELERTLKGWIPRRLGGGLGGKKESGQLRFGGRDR

Experiment [2] has as its target T2, RBM47 (Homo sapiens, UniProt A0AV96).
T2 sequence: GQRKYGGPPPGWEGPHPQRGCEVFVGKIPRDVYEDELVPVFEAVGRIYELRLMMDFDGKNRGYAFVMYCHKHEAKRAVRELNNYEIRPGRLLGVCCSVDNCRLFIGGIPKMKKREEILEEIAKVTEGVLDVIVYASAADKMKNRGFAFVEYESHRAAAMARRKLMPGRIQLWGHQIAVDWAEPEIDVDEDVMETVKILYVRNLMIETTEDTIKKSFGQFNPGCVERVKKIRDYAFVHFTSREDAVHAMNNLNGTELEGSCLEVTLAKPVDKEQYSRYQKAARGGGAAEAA

Experiment [3] has as its target T3, KHSRP(1-4) (Homo sapiens, UniProt Q92945).
T3 sequence: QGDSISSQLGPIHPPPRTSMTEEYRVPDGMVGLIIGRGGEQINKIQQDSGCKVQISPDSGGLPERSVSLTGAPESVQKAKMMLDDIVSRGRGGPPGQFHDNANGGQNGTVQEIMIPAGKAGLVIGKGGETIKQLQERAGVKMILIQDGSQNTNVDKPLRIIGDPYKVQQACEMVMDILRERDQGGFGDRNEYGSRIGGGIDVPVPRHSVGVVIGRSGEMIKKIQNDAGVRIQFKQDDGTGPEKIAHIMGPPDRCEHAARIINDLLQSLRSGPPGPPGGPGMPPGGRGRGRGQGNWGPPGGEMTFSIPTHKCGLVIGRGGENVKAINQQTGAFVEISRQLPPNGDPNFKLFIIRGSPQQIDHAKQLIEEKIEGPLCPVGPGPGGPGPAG

Experiment [4] has as its target T4, RBMS2 (Homo sapiens, UniProt Q15434).
T4 sequence: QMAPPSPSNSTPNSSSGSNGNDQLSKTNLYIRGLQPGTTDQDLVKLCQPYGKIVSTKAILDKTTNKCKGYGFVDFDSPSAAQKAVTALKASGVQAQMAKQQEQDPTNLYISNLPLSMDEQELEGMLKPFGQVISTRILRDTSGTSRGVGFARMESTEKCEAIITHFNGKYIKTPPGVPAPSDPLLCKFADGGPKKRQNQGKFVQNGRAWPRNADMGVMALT

Experiment [5] concerns the target STAU1(1) (Homo sapiens, UniProt O95793).
Experiment [6] concerns the target T5, STRBP(1) (Homo sapiens, UniProt Q96SI9).
T5 sequence: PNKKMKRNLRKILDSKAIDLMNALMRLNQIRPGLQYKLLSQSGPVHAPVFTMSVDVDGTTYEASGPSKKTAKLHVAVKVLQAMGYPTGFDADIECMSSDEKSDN

Experiment [7] has as its target RALY (Homo sapiens, UniProt Q9UKM9).
For experiment [8], the target named is RBM25 (Homo sapiens, UniProt P49756).
RBM25, sequence (P49756 67-185): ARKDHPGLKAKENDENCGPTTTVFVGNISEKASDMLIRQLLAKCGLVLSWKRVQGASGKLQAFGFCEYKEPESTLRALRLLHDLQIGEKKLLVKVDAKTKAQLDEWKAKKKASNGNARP
The target in experiment [9] is T6, RBM21 (Homo sapiens, UniProt Q9H6E5).
T6 sequence: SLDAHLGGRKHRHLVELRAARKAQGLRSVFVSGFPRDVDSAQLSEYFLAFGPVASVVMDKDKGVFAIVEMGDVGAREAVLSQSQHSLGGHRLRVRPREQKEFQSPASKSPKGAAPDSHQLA

Experiment [10] deals with T7, SART3 (Homo sapiens, UniProt Q15020).
T7 sequence: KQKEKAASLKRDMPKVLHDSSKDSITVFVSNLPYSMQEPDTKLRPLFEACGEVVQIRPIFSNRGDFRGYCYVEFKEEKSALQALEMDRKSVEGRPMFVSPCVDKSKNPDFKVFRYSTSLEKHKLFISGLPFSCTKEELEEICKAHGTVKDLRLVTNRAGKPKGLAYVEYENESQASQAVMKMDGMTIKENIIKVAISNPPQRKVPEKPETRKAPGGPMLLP

RALY, sequence (Q9UKM9 1-115): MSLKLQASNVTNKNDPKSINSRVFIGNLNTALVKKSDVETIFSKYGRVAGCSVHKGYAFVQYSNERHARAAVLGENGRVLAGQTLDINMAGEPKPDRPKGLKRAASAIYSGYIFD
STAU1(1), sequence (O95793 52-182): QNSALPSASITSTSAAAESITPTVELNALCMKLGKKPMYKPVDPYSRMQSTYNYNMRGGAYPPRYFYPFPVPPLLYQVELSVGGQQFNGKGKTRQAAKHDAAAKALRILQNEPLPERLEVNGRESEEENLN

As for UGAGGUAGUAGGUUGUAUGGUU, the binding signal was 99.4 ± 1.25 fluorescence intensity in [1]; 41.2 ± 0.636 fluorescence intensity in experiment [2]; 786 ± 28.3 fluorescence intensity in experiment [3]; 91.7 ± 4.18 fluorescence intensity in [4]; 44.5 ± 1.05 fluorescence intensity in experiment [5]; 62.8 ± 0.686 fluorescence intensity in [6]. Moreover, the binding signal in [7] was determined as 1750 ± 31.6 fluorescence intensity; in [8] it was 63.1 ± 0.806 fluorescence intensity; in [9] it was 53.6 ± 2.81 fluorescence intensity; in experiment [10], 51.5 ± 2.31 fluorescence intensity.
As to CAGUGCAAUGAUGAAAGGGCAU, the binding signal came to 46.4 ± 1.24 fluorescence intensity in [1]; 26.2 ± 2.96 fluorescence intensity in experiment [2]; 675 ± 8.46 fluorescence intensity in [3]; 39 ± 3.47 fluorescence intensity in [4]; 37.99 ± 0.283 fluorescence intensity in experiment [6]; 332 ± 5.22 fluorescence intensity in [7]. The binding signal in [8] is 36 ± 0.488 fluorescence intensity; in [9] it was 38.1 ± 3.22 fluorescence intensity; in experiment [10], 29.6 ± 6.57 fluorescence intensity.
With AGAGGUAGUAGGUUGCAUAGUU, the binding signal in experiment [1] was 63.6 ± 1.29 fluorescence intensity; in experiment [2] it was 29.82 ± 0.276 fluorescence intensity; in [3], 951 ± 76.8 fluorescence intensity; in experiment [4], 79.9 ± 6.82 fluorescence intensity; in experiment [5], 25.68 ± 0.0778 fluorescence intensity; in [6] it was 34.2 ± 1.84 fluorescence intensity. Further, the binding signal in [7] was 1628 ± 11.4 fluorescence intensity; in experiment [8] it was 39.5 ± 3.96 fluorescence intensity; in [9], 34.33 ± 0.0778 fluorescence intensity; in [10] it was 36.8 ± 2.71 fluorescence intensity.
Consider UAGCUUAUCAGACUGAUGUUGA, for which the binding signal in [3] is 192 ± 3.5 fluorescence intensity; in experiment [7], 591 ± 33.9 fluorescence intensity.
Take UGAGGUAGUAGGUUGUAUAGUU: the figures for the binding signal in experiment [3], in experiment [4] and in [7] were 419 ± 11.8 fluorescence intensity, 24.7 ± 2.59 fluorescence intensity and 789 ± 24.3 fluorescence intensity, respectively.
As for UGAGGUAGUAGGUUGUGUGGUU, the binding signal in experiment [1] was 130 ± 6.12 fluorescence intensity; in experiment [2], 53 ± 7.04 fluorescence intensity; in experiment [3] it was 992.47 ± 0.686 fluorescence intensity; in experiment [4] it was 95.1 ± 1.34 fluorescence intensity; in experiment [5], 69.7 ± 6.19 fluorescence intensity; in experiment [6] it was 125 ± 14.3 fluorescence intensity. Besides, the binding signal in [7] is 1730 ± 54.9 fluorescence intensity; in [8], 98.3 ± 20.9 fluorescence intensity; in experiment [9] it was 63.5 ± 6.73 fluorescence intensity; in [10], 113 ± 30.2 fluorescence intensity.
